This is an account of results in PubChem BioAssay (Tox21).

Structures are written as SMILES. Unmarked numbers belong to inactive results. Results filed as inconclusive are left out. Activity calls are given as the source filed them. Unless noted, the call rests on the fitted dose curve; in most records, active means well fitted curve in the direction sought with a large enough effect in the repeat runs; inconclusive means weak or mixed curves; inactive means no such curve, though single readings can be large; an effect the other way counts as inactive or inconclusive.

The nature of experiment [1]: qHTS assay to test for compound auto fluorescence at 535 nm (green) in HEK293 cells (AID 720680). A general note: In qHTS, concentration-response curves come from the screen itself.
Experiment [2] is described as follows: qHTS assay to test for compound auto fluorescence at 460 nm (blue) in HEK293 cell free culture (AID 720681). In short, it runs like this:
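Test compounds were pinned into cell-free culture medium (DMEM with 10% FBS) and fluorescence was read directly at Ex/Em 405/460 nm. Signals were expressed as fluorescence equivalents of triamterene, with DMSO vehicle as control.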

Experiment [3] can be described thus: qHTS assay to test for compound auto fluorescence at 535 nm (green) in HEK293 cell free culture (AID 720682). In short, it runs like this: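 Green-label autofluorescence (485 nm excitation, 535 nm emission) measured on compound added to cell-free culture medium (DMEM, 10% FBS). Output is expressed relative to fluorescein.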
Experiment [4] is described as follows: qHTS assay to test for compound auto fluorescence at 590 nm (red) in HEK293 cell free culture (AID 720683). In short, it runs like this: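 Tox21 10K library compounds were pinned into cell-free DMEM with 10% FBS and fluorescence was read at excitation 540 nm. Activity is expressed as Rose Bengal sodium equivalency.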
The nature of experiment [5]: qHTS assay to test for compound auto fluorescence at 590 nm (red) in HepG2 cell free culture (AID 720684). In short, it runs like this: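 Red fluorescence (540 nm excitation, 590 nm emission) was measured after compound transfer into cell-free MEM supplemented with 10% FBS. Values are equivalencies against Rose Bengal sodium.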
Experiment [6] is described as follows: qHTS assay to test for compound auto fluorescence at 460 nm (blue) in HepG2 cell free culture (AID 720685). The essentials:
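Compound (23 nL) or DMSO pinned into cell-free MEM with 10% FBS; blue fluorescence read at 405/460 nm excitation/emission, expressed as auto-fluorescence equivalency to triamterene.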

Experiment [7] is described as follows: qHTS assay to test for compound auto fluorescence at 535 nm (green) in HepG2 cell free culture (AID 720686).
A short description of experiment [8]: qHTS assay to test for compound auto fluorescence at 460 nm (blue) in HepG2 cells (AID 720687). The essentials:
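Cells (2,000/well in MEM with 10% FBS) attached overnight at 37 C, then were exposed to compound or DMSO for 1 hr at 37 C, 5% CO2. Fluorescence read at Ex/Em 405/460 nm, expressed as triamterene-equivalent signal.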

For experiment [9], the target named is Glucocorticoid receptor (Homo sapiens) (UniProt P04150). The experiment can be described thus: qHTS assay to identify small molecule agonists of the glucocorticoid receptor (GR) signaling pathway (AID 720691; active means well fitted activation curve with a large enough effect in the signal ratio in the repeat runs, not every such curve was filed as active; the % refers to the signal ratio). In short, it runs like this:
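Agonist mode in a HeLa line carrying a GRE-controlled beta-lactamase reporter. Compounds act for 18 h at 37 C before a 2 h room-temperature FRET substrate step and fluorescence reading.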

The target is the same in experiment [10]. The experiment can be described thus: qHTS assay to identify small molecule antagonists of the glucocorticoid receptor (GR) signaling pathway (AID 720692; active means well fitted inhibition curve with a large enough effect in the signal ratio in the repeat runs, not every such curve was filed as active; the % refers to the signal ratio). In short, it runs like this:
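Cells plated, rested 4 h at 37 C/5% CO2; compounds in DMSO pin-transferred; dexamethasone added to 5 nM final; 18 h at 37 C; B/G FRET substrate added, 2 h room temperature; fluorescence measured.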

Experiment [11] can be described thus: qHTS assay to identify small molecule antagonists of the glucocorticoid receptor (GR) signaling pathway - cell viability counter screen (AID 720693). Further: nearly all actives have a fitted effect of over 55% in size.
Experiment [12] is described as follows: qHTS assay for identifying genotoxic compounds that show differential cytotoxicity against isogenic chicken DT40 cell lines with known DNA damage response pathways - wild type cell line (AID 743012). Further: nearly all actives have a fitted effect of over 60% in size. Further: potency means the concentration at half of the fitted maximal effect. The essentials:
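Cells (DT40 wild type, 300/well) are treated with DMSO-dissolved compounds after a ~0.5 h pre-incubation and kept 40 h at 37 C/5% CO2. Viability is then measured by CellTiter-Glo luminescence following 30 min at room temperature.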

Experiment [13] is described as follows: qHTS assay for identifying genotoxic compounds that show differential cytotoxicity against isogenic chicken DT40 cell lines with known DNA damage response pathways - Rev3 mutant cell line (AID 743014). Further: nearly all actives have a fitted effect of over 55% in size. Further: potency means the concentration at half of the fitted maximal effect.
Experiment [14] in a line: qHTS assay for identifying genotoxic compounds that show differential cytotoxicity against isogenic chicken DT40 cell lines with known DNA damage response pathways - Rad54/Ku70 mutant cell line (AID 743015). Further: nearly all actives have a fitted effect of over 60% in size. Further: potency means the concentration at half of the fitted maximal effect.
Experiment [15] in a line: qHTS assay to identify small molecule antagonists of the androgen receptor (AR) signaling pathway using the MDA cell line - cell viability counter screen (AID 743041; further: nearly all actives have a fitted effect of over 45% in size). The essentials: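 MDA-kb2 AR-luc human breast carcinoma cells (MMTV-luciferase, AR/GR responsive) were treated with compounds plus R1881 agonist for 16 h at 37 °C. Viability was read as CellTiter-Fluor fluorescence in the same wells as the reporter assay.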

A short description of experiment [16]: qHTS assay to identify small molecule antagonists of the thyroid receptor (TR) signaling pathway - cell viability counter screen (AID 743064). Further: nearly all actives have a fitted effect of over 50% in size. Further: potency means the concentration at half of the fitted maximal effect. The essentials:
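GH3.TRE-Luc rat pituitary cells dosed after 4 hr plating, co-stimulated with T3 at 1 nM final, incubated 23.5 h at 37 C. Viability measured in the same wells by CellTiter-Fluor fluorescence after 30 min further at 37 C.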

Experiment [17] can be described thus: qHTS assay to identify small molecule antagonists of the androgen receptor (AR) signaling pathway - cell viability counter screen (AID 743033; further: nearly all actives have a fitted effect of over 45% in size).
Experiment [18] deals with Androgen receptor (Homo sapiens) (UniProt P10275). The experiment is described as follows: qHTS assay to identify small molecule antagonists of the androgen receptor (AR) signaling pathway using the MDA cell line (AID 743042; further: nearly all actives have a fitted effect of over 55% in size). In short, it runs like this: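 MDA-kb2 cells (human breast carcinoma, stably carrying an MMTV-luciferase reporter responsive to AR and GR) were plated at 3,000 cells/well and preincubated 5 hr at 37C, then given compound plus R1881 agonist for 16 h. ONE-Glo luminescence was read.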
Sequence of Androgen receptor (Homo sapiens) (P10275 whole entry, looked up): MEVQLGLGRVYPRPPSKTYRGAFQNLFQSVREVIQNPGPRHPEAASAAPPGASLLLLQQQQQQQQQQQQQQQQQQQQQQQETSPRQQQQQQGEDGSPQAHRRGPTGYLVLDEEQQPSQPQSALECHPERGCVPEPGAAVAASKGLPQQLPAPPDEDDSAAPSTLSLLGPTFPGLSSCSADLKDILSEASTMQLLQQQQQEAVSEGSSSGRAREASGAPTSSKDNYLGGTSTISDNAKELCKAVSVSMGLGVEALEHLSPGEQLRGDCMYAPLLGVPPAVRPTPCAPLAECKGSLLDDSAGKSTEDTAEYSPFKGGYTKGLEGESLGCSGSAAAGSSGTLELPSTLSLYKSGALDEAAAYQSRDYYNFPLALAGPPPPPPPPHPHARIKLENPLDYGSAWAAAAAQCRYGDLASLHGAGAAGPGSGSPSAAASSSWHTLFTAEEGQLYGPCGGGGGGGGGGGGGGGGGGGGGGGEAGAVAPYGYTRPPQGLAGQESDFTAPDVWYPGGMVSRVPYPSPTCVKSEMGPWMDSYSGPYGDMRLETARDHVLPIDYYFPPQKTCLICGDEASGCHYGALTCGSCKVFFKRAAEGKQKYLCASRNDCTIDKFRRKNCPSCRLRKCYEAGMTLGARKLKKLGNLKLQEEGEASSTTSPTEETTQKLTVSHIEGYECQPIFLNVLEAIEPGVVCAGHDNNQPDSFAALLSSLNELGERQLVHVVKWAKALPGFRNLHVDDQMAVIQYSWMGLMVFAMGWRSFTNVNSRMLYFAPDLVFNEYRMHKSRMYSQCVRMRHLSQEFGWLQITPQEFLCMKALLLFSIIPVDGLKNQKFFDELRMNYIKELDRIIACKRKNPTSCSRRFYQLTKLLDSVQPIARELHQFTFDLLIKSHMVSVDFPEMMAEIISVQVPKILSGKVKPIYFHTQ

Sequence of Glucocorticoid receptor (Homo sapiens) (P04150 whole entry, looked up): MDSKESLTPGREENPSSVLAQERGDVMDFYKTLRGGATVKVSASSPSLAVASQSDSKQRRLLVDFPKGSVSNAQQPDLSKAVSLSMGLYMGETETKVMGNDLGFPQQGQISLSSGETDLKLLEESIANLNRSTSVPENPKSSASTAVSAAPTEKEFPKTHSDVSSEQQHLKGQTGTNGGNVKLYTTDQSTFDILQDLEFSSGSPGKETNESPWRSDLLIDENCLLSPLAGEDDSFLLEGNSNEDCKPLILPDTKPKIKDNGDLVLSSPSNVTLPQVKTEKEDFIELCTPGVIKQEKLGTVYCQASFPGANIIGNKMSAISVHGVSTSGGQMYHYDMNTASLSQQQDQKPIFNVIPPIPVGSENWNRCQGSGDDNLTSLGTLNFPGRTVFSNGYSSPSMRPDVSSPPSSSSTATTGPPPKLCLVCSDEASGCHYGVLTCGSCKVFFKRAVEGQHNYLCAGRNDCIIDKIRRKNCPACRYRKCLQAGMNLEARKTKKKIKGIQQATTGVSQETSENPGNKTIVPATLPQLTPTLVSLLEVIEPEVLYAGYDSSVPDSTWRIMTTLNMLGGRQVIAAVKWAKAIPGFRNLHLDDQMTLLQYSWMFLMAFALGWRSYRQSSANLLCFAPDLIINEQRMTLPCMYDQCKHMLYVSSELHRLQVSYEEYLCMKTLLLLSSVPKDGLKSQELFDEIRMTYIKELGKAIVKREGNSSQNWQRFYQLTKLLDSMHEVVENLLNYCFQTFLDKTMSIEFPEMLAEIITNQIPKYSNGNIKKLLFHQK

Take `CCCCCCCCCCCC(=O)OCC`: the molecule was classed as inactive in [1], in experiment [3], in experiment [4], in experiment [5], in experiment [6] and in experiment [7]. Further, in [8], the result was inactive. In addition, the Potency entry in experiment [2], in experiment [9], in [10], in experiment [11], in experiment [12] and in experiment [13] was “inactive” each time. Also, the Potency result in experiment [14], in experiment [15] and in [16] was “inactive” throughout.
Consider `O=C(Cl)c1cc(Cl)cc(Cl)c1`, for which the outcome in [1], in [3], in [4], in [5], in [6] and in [7] was inactive. Moreover, in experiment [8], the molecule was called inactive. Also, the Potency entry in experiment [2], in experiment [9], in [10], in experiment [11], in experiment [12] and in experiment [13] was “inactive” each time. The Potency entry in experiment [14], in [15] and in experiment [16] was “inactive” in each case.
Turning to `Clc1nc2ccccc2nc1Cl`, the molecule was classed as inactive in [1], in experiment [3], in [4], in [5], in [6] and in [7]. Moreover, in experiment [8], the molecule was classed as inactive. In addition, the Potency result in experiment [2], in experiment [9], in experiment [10], in [11], in experiment [12] and in experiment [13] was “inactive” each time. The Potency result in experiment [14], in [17] and in experiment [15] was “inactive” each time.
With `Nc1cccc2c(=O)[nH][nH]c(=O)c12`, the outcome in [1], in experiment [3], in [4], in [5], in experiment [6] and in experiment [7] was inactive. The call in experiment [8] was inactive. Further, the Potency result in experiment [2], in [9], in experiment [10], in [11], in experiment [12] and in [13] was “inactive” each time. For the same molecule, the Potency entry in experiment [14], in [17], in experiment [15] and in [16] was “inactive” each time.
With `CCCc1nc(C)c2c(=O)[nH]c(-c3cc(S(=O)(=O)N4CCN(CC)CC4)ccc3OCC)nn12`, the molecule was classed as inactive in [1], in [3], in experiment [4], in experiment [5], in experiment [6] and in experiment [7]. Moreover, the result in experiment [8] was inactive. Also, the Potency result in experiment [2], in experiment [9], in [10], in experiment [11], in [12] and in experiment [13] was “inactive” in each case. The Potency result in [14], in experiment [17], in [15] and in [18] was “inactive” throughout.
As to `CCCCCC1CCC(=O)O1` (stereo unspecified), the result in experiment [1], in [3], in experiment [4], in experiment [5], in experiment [6] and in [7] was inactive. In experiment [8], the call was inactive. For the same molecule, the Potency result in [2], in experiment [9], in [10], in experiment [11], in experiment [12] and in [13] was “inactive” each time. For the same molecule, the Potency result in experiment [14], in experiment [17], in [15] and in [16] was “inactive” each time.
Consider `CCCCOc1ccc(N)cc1`, for which the result in experiment [1], in [3], in [4], in [5], in experiment [6] and in experiment [7] was inactive. Moreover, the outcome in experiment [8] was inactive. Also, the Potency entry in experiment [2], in experiment [9], in [10], in experiment [11], in experiment [12] and in experiment [13] was “inactive” each time. The Potency result in experiment [14], in experiment [15] and in [16] was “inactive” throughout.
Turning to `CCn1nc(Cc2ccccc2)cc1C1CCN(C[C@H]2C[C@H](N(C)[C@@H](C(=O)O)C(C)C)C[C@@H]2c2cccc(F)c2)CC1`, the call in [1], in [3], in experiment [4], in experiment [5], in [6] and in experiment [7] was inactive. Further, in experiment [8], the call was inactive. Further, the Potency entry in experiment [2], in experiment [9], in experiment [10], in [11] and in [15] was “inactive” in each case. In addition, the Potency in experiment [12] was 61.1 µM (active); in experiment [13], 61.1 µM (active); in [14] it was 24.3 µM (active); in experiment [16], 27.3 µM (active).
